Measured values reported in PubChem BioAssay (Tox21).
Results filed as inconclusive are left out. A call without a number means that no potency is given here. Activity calls are given as the source filed them. Calls follow the shape of the full dose curve.

Each molecule was assayed against D(2) dopamine receptor (Homo sapiens) (UniProt P14416) (assay: Dopamine D2 receptor (DRD2) small molecule agonists, cell-based qHTS assay (AID 1963594; also: nearly all actives have a fitted effect of over 35% in size)). Conditions: HEK293-DRD2 cAMP HTRF, agonist mode, 30 min; series mostly up to 92.4 µM.
D(2) dopamine receptor (Homo sapiens), sequence (P14416 whole entry, looked up): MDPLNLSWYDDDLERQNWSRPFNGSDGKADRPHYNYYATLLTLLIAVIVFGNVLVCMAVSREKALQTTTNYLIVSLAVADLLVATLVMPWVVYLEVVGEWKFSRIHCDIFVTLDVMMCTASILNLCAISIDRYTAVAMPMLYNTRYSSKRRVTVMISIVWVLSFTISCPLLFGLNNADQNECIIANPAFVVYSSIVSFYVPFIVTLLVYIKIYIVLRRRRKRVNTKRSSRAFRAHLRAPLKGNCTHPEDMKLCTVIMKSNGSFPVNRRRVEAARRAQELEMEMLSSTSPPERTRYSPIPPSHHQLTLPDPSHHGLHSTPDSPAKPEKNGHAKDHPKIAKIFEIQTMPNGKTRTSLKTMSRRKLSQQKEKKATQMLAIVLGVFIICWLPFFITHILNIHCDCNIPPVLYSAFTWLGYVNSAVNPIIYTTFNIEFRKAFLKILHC
From the text: National Center for Advancing Translational Sciences [NCATS]
Division of Preclinical Innovation [DPI]
U.S. Environmental Protection Agency [EPA]
National Institutes of Environmental Health Sciences [NIEHS]
National Toxicology Program [NTP]
U.S. Food and Drug Administration [FDA]
DRD2 is the D2 subtype of the dopamine receptor, which is coupled to Gi subtype of G protein-coupled receptor. This G protein-coupled receptor inhibits adenylyl cyclase activity. The DRD2-HEK293 cell line stably expressing D2 dopamine receptor can be used for screening agonists and antagonists of interactions between D2 and its ligands. The Hek293-DRD2 cAMP assay is based on HTRF technology. It measures changes of cAMP accumulation in response to Gi coupled GPCR activation or inhibition.
Tox21 Assay Protocol Summary:
DRD2-Hek293 cells were dispensed at 600 cells/3uL/well in 1536-well white plates using a Multidrop Dispenser. After the assay plates were incubated at a 37 C/5% CO2 incubator for 24 h, 1 uL of Ro20-1724 at final concentration of 0.1 mM was transferred to the assay plate by a Flying Reagent Dispenser. Following Ro20-1724 addition, 23 nL of compound dissolved in DMSO, positive controls or DMSO only was added to the assay plates via Wako pintool station. The assay plates were incubated at room temperature for 10 min. Next, 1 uL of NKH477 at 200nM was added into the plates. After the assay plates were incubated at room temperature for an additional 30 min, 2.5 ul/well of cAMP-d2 and 2.5 ul/well of anti-cAMP-cryptate were added respectively into the assay plates using a Flying Reagent Dispenser. The plates were incubated at room temperature for 1 h. The fluorescence intensity in the plates was measured at 340 nm excitation and 665 & 620 nm emission by an Envision plate reader.
With `CCCCOC(=O)CCC(=O)OCCCC` the Potency was “inactive”. With `Nc1ccc(Cc2ccc(N)cc2)cc1` the Potency was “inactive”. In the case of `CC(Oc1ccc(Cl)cc1Cl)C(=O)O` (stereo not given), the Potency is reported as “inactive”. For `C=CCO`, the Potency was “inactive”. In the case of `[Cl-].[Cl-].[Cl-].[Fe+3]`, the Potency is reported as “inactive”. `CC1C=[C-]C=C1.[C-]#[O+].[C-]#[O+].[C-]#[O+].[Mn]` was tested, and the Potency was “inactive”. `Fc1cc(Br)ccc1CBr` was tested, and the Potency was “inactive”. For `O=C(NC(=O)c1c(F)cccc1F)Nc1cc(Cl)c(OC(F)(F)C(F)C(F)(F)F)cc1Cl` (stereo not given), the Potency was “inactive”. For `CC(O)CN(CC(C)O)CC(C)O` (stereo not given), the Potency was “inactive”. With `O=C(O)CCl` the Potency was “inactive”. With `Nc1nc(=S)[nH][nH]1` the Potency was “inactive”. `CC1(C)[C@H](C(=O)O[C@H](C#N)c2cccc(Oc3ccccc3)c2)[C@@H]1C=C(Br)Br` was tested, and the Potency was “inactive”. In the case of `CCCCc1c(C)nc(NCC)[nH]c1=O`, the Potency is reported as “inactive”. In the case of `CCCCCON=O`, the Potency is reported as “inactive”. `CCN(CC)N=O` was tested, and the Potency was “inactive”. With `Nc1ccc(N)cc1` the Potency was “inactive”. `CCCCN(CCCC)SN(C)C(=O)Oc1cccc2c1OC(C)(C)C2` was tested, and the Potency was “inactive”. With `CC(C(=O)c1ccccc1)N(C)C` (stereo not given) the Potency was “inactive”. For `O=C(O)c1ccc(=O)[nH]c1`, the Potency was “inactive”. `CC(C)NC(C)C` was tested, and the Potency was “inactive”. For `BrCCBr`, the Potency was “inactive”. For `COC(=O)Nc1cccc(OC(=O)Nc2cccc(C)c2)c1`, the Potency was “inactive”. With `O=C(CCl)CCl` the Potency was “inactive”. For `CCCC[N+]1(C)CCCC1`, the Potency was “inactive”. With `COCC(=O)N(c1c(C)cccc1C)[C@H](C)C(=O)OC` the Potency was “inactive”. For `c1ccc(N2CCNCC2)cc1`, the Potency was “inactive”. In the case of `CCN(CC)C(=S)S`, the Potency is reported as “inactive”. For `C[Si](Cn1cncn1)(c1ccc(F)cc1)c1ccc(F)cc1`, the Potency was “inactive”. `CC(=O)CC(c1ccc(Cl)cc1)c1c(O)c2ccccc2oc1=O` (stereo not given) was tested, and the Potency was “inactive”. `C=CCN(CC=C)C(=O)C(Cl)Cl` was tested, and the Potency was “inactive”. In the case of `C=Cc1cccc(CCl)c1`, the Potency is reported as “inactive”. In the case of `C=CC1(C)OC(=O)N(c2cc(Cl)cc(Cl)c2)C1=O` (stereo not given), the Potency is reported as “inactive”. With `CC(C)c1ccc(NC(=O)N(C)C)cc1` the Potency was “inactive”. With `CC(C)CCON=O` the Potency was “inactive”. With `CC(C)OC(=O)Nc1cccc(Cl)c1` the Potency was “inactive”. For `CC(C)(C)CC(C)(C)c1ccc(O)cc1`, the Potency was “inactive”. In the case of `CC1CC(=O)O1` (stereo not given), the Potency is reported as “inactive”. In the case of `O=C(O)COc1ccccc1`, the Potency is reported as “inactive”. `O=[N+]([O-])c1ccc(Oc2ccc(Cl)cc2Cl)cc1` was tested, and the Potency was “inactive”. With `CN1CC[C@]23c4c5ccc(O)c4O[C@H]2[C@@H](O)CC[C@H]3[C@H]1C5` the Potency was “inactive”.
